Compound activity as filed in PubChem.
This is one part of a sample in which hits are shown more often than they occur.
NRP1-CendR mod: alters CendR peptide binding to human NRP-1; O14786; FAM-RPARPAR peptide binding to NRP-1, fluorescence polarization; inhibition, % at 25 µM; actives 0.85% (n = 360,000); AID 602438;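 active = inhibition or corrected inhibition above about 18%, plus a signal ratio from 0.5 to 1.5, limit read from the data, passing the limit was not always enough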
ARNT-TACC3 inh: disrupts binding between human ARNT and TACC3; actives 0.66% (n = 390,000); inhibition, % at 9.99 µM; AlphaScreen His-ARNT PAS-B/GST-TACC3 binding, luminescence; TACC3 fragment carries E629A point mutation;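 active = mean inhibition of replicates at least 50% and at least half of replicates each reaching 50%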
PglD DTNB: blocks C. jejuni PglD acetyltransferase activity; purified PglD enzyme, DTNB colorimetric CoA detection; inhibition, % at 12.5 µM; actives 0.098% (n = 360,000); AID 602405; in the data active = inhibition above about 16%, passing the limit was not always enough
PDI turbidity: inhibitors of human protein disulfide isomerase. PDI insulin aggregation turbidity, A650, 90 min. inhibition, % at 10 µM. actives 0.052% (n = 350,000). AID 588391;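 active = mean inhibition across replicates of 30% or more, whatever share of single replicates reach that level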
ERp5 block: ERp5 (human) disulfide isomerase inhibition; actives 0.05% (n = 350,000); inhibition, % at 9.99 µM; ERp5 insulin aggregation, absorbance 650 nm, 90 min; Q15084;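 active = mean replicate inhibition above about 25%, with every replicate also reaching it, limit read from the data, passing the limit was not always enough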
Target sequence (Q15084 whole entry, looked up): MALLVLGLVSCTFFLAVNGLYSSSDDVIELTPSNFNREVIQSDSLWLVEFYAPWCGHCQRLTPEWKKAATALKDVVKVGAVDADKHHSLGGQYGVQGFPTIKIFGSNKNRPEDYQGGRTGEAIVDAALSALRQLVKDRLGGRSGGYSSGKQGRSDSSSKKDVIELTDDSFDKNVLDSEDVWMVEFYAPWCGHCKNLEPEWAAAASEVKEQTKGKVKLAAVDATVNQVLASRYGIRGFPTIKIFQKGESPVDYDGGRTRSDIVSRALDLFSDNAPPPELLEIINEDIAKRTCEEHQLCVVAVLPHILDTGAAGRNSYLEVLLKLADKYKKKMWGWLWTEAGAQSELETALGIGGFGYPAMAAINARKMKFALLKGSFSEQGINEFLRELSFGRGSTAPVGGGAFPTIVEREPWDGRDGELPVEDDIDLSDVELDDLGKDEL
ALR inh: human ALR oxidase inhibition via reduced H2O2; AID 485317; actives 3.8% (n = 290,000); P55789; inhibition, % (no concentration beside the values); purified ALR, DTT oxidation, H2O2 HRP-luminol luminescence;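 active = mean replicate inhibition above about 79%, with every replicate also reaching it, limit read from the data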
A number is an active result; - = inactive; . = no result shown; ! = a repeat was not active.

SMILES	NRP1-CendR mod	ARNT-TACC3 inh	PglD DTNB	PDI turbidity	ERp5 block	ALR inh
C[C@@H]1CN([C@H](C)CO)C(=O)c2cccc(NC(=O)c3cnccn3)c2O[C@H]1CN(C)S(=O)(=O)c1cn(C)cn1	.	.	.	.	-	.
CCOC(=O)/C(=C\c1cn(C)c2ccccc12)[N+](=O)[O-]	-	-	.	-	-	95
Cc1cc(C)c(C(=O)N2CCCC(Nc3ccc(C)c(C)c3)C2)o1 (stereo unspecified)	-	-	-	-	-	99
CCN(CC)c1ccc(CNc2ccc3c(c2)ncn3C(C)(C)C)cc1	-	-	-	-	-	99
O=C(C[C@@H]1CC[C@@H]2[C@H](COC[C@H](O)CN2C(=O)c2ccccc2)O1)N1CCOCC1	.	-	-	.	-	.
O=C(NCC(c1cccnc1)N1CCN(c2ccccc2)CC1)OCc1ccccc1 (stereo unspecified)	-	-	-	-	.	76.5
C[C@H](CO)N1C[C@H](C)[C@@H](CN(C)S(=O)(=O)c2ccccc2)Oc2ccc(NC(=O)Nc3ccc(C(F)(F)F)cc3)cc2CC1=O	.	.	.	.	-	.
Cn1c(=O)oc2cc(S(=O)(=O)Nc3ccccc3O)ccc21	35	-	-	-	-	-
COc1ccc(/C=N/NC(=O)c2cccnc2)cc1O	-	-	-	-	-	87.6
CSC(=Nc1ccccc1)C1=C(O)COC1=O	-	-	.	-	.	97
C/C(=N/NC(=O)CSc1nc2ccccc2n1C)c1ccco1	-	-	-	-	-	-
CCc1ccccc1Nc1nc2ccccc2n1C	-	-	.	-	-	98
O=C(O)c1ccccc1CSC1=NCCS1	-	-	.	-	-	98
CCOC(=O)CSc1nc2sc3c(c2c(=O)n1-c1ccc(OC)cc1)CCN(C)C3	-	-	-	-	-	99
COc1ccc(-c2noc(-c3ccccc3C(=O)N3CCOCC3)n2)cc1	26	-	-	-	.	-
C[C@H]1CCCCO[C@@H](CN(C)Cc2ccncc2)[C@@H](C)CN([C@@H](C)CO)C(=O)c2cc(NC(=O)Nc3cccc4ccccc34)ccc2O1	.	-	-	.	-	.
O=C1NN(c2ccccc2)C(=O)C1=Cc1ccccc1	-	.	-	-	-	.
Cn1c(COc2ccc(C(=O)O)cc2)nc2ccccc21	-	-	-	-	-	-
O=C(NCCCn1ccnc1)c1ccc(F)cc1	-	-	-	-	-	-
CNC(=S)NNC(=O)c1ccccc1Cl	25	.	-	-	-	-
COc1ccccc1C(=O)CSc1nccn1C	-	-	-	-	-	.
Cc1ccc(-c2ccnc(=S)[nH]2)cc1	-	-	-	-	-	100
Oc1ccc(CCc2n[nH]c(=S)n2-c2ccc(F)cc2)cc1	-	-	-	-	-	81
Cc1cc(C)n2c(Nc3c(C)cccc3C)c(-c3ccccn3)nc2n1	-	.	.	.	-	.
CSc1nc(SCC(=O)O)c2sc3nc(-c4ccccc4)c4c(c3c2n1)CCC4	-	-	-	53	-	.
SMILES	NRP1-CendR mod	ARNT-TACC3 inh	PglD DTNB	PDI turbidity	ERp5 block	ALR inh
O=C(C[C@@H]1CC[C@H]2[C@@H](COC[C@@H](O)CN2S(=O)(=O)c2ccc(Oc3ccccc3)cc2)O1)Nc1ccccc1	.	-	-	.	-	.
CCn1c(SCC(=O)Nc2ccc3c(c2)OCO3)nnc1C1CC1	-	-	-	-	-	-
O=C(C[C@H]1C=C[C@@H](NC(=O)c2ccncc2)[C@H](CO)O1)Nc1ccccc1	.	.	.	.	-	.
COc1ccccc1C(=O)NNC(=S)Nc1ccccc1	-	-	.	-	-	.
COc1cc(OC)cc(C(=O)OCCCOC(=O)c2cc(OC)cc(OC)c2)c1	-	-	-	-	-	-
Cc1ccc(C(=O)Nc2nc(-c3ccc([N+](=O)[O-])cc3)cs2)o1	-	-	.	-	-	98
C[C@@H]1CCCCO[C@H](CN(C)C(=O)Nc2ccc3c(c2)OCO3)[C@H](C)CN([C@H](C)CO)C(=O)c2cc(NC(=O)CCC(F)(F)F)ccc2O1	.	-	-	.	-	.
Cc1ccnc(N2C(=O)c3cccc4c([N+](=O)[O-])ccc(c34)C2=O)c1	36.3	-	-	-	-	-
CC(=O)c1cccc(NC(=O)CSC(=O)c2ccccc2)c1	-	-	-	-	-	98.9
CCOC(=O)C1CCCN(c2c(NCCCN(C)c3ccccc3)c(=O)c2=O)C1 (stereo unspecified)	-	-	-	-	-	99
O=C(CN1C(=O)NC2(CCCC2)C1=O)Nc1cc(C(F)(F)F)ccc1N1CCCCC1	-	-	-	-	34	-
C/C(=C\c1ccc(N)cc1)c1nc2ccccc2[nH]1	-	-	-	-	-	99
CN(C)C(=O)C[C@@H]1CC[C@@H]2[C@@H](COc3ccc(NC(=O)C4CCCC4)cc3C(=O)N2C)O1	.	.	.	.	-	.
O=C(CSC1=NS(=O)(=O)c2cc(F)ccc2N1)Nc1ccccc1	-	-	.	-	-	.
C[C@H]1CN([C@@H](C)CO)C(=O)Cc2cc(NC(=O)CCCCCC(=O)Nc3ccccc3N)ccc2O[C@@H]1CN(C)Cc1ccc(Cl)c(Cl)c1	.	-	-	.	-	.
Cc1ccc(NCC(=O)N/N=C/c2ccc(OC(=O)c3ccco3)cc2)cc1	-	-	-	-	-	99
Cc1oc(-c2ccccc2Cl)nc1CS(=O)CC(=O)NCc1cccs1 (stereo unspecified)	-	-	-	.	-	.
O=S(=O)(Nc1ccc(C(O)(C(F)(F)F)C(F)(F)F)cc1)c1ccc(Cl)c2nonc12	-	.	-	33.7	.	.
NNC(=O)CSc1cccc2cccnc12	-	47.9	.	-	.	-
CC1(C(=O)O)CCC(C(=O)Nc2ccccc2O)C1(C)C (stereo unspecified)	-	-	-	-	.	86.3
CNC(=O)c1c(NC(=O)c2ccc(N3C(=O)CCC3=O)cc2)sc2c1CCC(C)C2 (stereo unspecified)	-	-	-	-	-	-
COc1ccc(CN=Cc2c(O)[nH]c3ccccc23)cc1	-	-	.	-	-	99.3
N#Cc1ccc(NC(=O)CSc2nc3[nH]c(=O)cc(O)c3s2)cc1	-	-	-	-	-	99
Cc1ccc(/C=C(\C#N)C(=O)NCC2CCCO2)o1 (stereo unspecified)	-	-	-	-	-	-
CN(C)C(=O)[C@@H]1[C@@H](CO)[C@@H]2Cn3c(ccc(-c4ccccc4)c3=O)[C@@H]2N1Cc1ccccc1	.	-	-	.	-	.
SMILES	NRP1-CendR mod	ARNT-TACC3 inh	PglD DTNB	PDI turbidity	ERp5 block	ALR inh
CCc1noc(C)c1C(=O)Nc1ccccc1N1CCOCC1	-	-	.	-	-	-
O=C(C[C@@H]1C[C@@H]2c3cc(NC(=O)NC4CCCCC4)ccc3O[C@@H]2[C@@H](CO)O1)NC1CCCC1	.	.	.	.	-	.
C[C@H]1CN([C@@H](C)CO)C(=O)c2cccc(NS(=O)(=O)c3cccs3)c2O[C@H]1CN(C)Cc1ccc(Cl)c(Cl)c1	.	-	-	.	-	.
Cc1cc2cc(CNC(=O)c3ccc(S(=O)(=O)N4CCCC4)cc3)ccc2n1C	26	-	-	.	-	-
Cn1c(C(=O)NCc2cccnc2)cc2sc(Cl)cc21	-	-	-	-	-	94
COc1cc(NC(=O)CSc2ccc(-c3ccco3)nn2)cc(OC)c1	-	-	-	-	-	98
